Our source for the residual activity values is ChEMBL document CHEMBL2218924, “A broad activity screen in support of a chemogenomic map for kinase signalling research and drug discovery” (Biochem J, 2013).

The target of experiment [1] is T1, Serine/threonine-protein kinase TBK1 (Homo sapiens) (UniProt Q9UHD2).
T1 sequence (whole entry): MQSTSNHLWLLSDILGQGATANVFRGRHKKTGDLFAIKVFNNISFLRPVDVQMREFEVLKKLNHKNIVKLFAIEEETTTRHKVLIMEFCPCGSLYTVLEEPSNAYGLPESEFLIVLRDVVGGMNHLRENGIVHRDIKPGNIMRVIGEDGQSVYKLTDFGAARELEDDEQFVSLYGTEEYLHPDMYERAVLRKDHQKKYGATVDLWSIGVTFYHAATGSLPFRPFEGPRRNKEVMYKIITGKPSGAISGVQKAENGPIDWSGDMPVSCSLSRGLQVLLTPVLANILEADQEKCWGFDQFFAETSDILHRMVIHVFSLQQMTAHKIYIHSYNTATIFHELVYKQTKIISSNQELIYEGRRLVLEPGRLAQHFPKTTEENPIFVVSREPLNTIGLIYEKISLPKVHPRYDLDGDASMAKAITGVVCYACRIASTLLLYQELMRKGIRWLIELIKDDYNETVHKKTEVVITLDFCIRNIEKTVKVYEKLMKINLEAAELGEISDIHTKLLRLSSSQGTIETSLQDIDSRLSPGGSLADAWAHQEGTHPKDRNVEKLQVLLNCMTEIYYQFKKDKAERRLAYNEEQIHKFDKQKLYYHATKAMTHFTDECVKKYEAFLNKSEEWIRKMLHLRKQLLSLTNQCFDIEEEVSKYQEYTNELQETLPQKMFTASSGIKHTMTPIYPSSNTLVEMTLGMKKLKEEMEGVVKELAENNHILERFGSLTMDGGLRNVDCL
The conditions noted are these: at 10 µM.

Experiment [2] addresses T2, TGF-beta receptor type-1 (Homo sapiens) (UniProt P36897).
T2 sequence (whole entry): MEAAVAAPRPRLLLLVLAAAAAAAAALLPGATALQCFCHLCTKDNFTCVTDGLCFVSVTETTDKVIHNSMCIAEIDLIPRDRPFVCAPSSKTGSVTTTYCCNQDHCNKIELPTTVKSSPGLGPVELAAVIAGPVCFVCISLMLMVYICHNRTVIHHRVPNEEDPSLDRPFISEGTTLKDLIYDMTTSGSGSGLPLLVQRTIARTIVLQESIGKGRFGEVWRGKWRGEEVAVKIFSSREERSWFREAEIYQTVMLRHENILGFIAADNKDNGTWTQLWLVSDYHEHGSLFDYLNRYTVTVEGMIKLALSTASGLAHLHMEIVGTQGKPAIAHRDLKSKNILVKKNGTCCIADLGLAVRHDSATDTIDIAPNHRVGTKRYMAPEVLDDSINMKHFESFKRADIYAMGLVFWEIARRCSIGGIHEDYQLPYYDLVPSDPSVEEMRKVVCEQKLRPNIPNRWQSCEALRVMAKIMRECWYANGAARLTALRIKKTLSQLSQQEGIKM
The conditions noted are these: at 1 µM.

Experiment [3] addresses T2, TGF-beta receptor type-1 (Homo sapiens). Particulars: at 10 µM.
The target in experiment [4] is Insulin-like growth factor 1 receptor (Homo sapiens) (UniProt P08069). The conditions noted are these: at 1 µM.
Sequence of Insulin-like growth factor 1 receptor (Homo sapiens) (P08069 31-736 limits assumed): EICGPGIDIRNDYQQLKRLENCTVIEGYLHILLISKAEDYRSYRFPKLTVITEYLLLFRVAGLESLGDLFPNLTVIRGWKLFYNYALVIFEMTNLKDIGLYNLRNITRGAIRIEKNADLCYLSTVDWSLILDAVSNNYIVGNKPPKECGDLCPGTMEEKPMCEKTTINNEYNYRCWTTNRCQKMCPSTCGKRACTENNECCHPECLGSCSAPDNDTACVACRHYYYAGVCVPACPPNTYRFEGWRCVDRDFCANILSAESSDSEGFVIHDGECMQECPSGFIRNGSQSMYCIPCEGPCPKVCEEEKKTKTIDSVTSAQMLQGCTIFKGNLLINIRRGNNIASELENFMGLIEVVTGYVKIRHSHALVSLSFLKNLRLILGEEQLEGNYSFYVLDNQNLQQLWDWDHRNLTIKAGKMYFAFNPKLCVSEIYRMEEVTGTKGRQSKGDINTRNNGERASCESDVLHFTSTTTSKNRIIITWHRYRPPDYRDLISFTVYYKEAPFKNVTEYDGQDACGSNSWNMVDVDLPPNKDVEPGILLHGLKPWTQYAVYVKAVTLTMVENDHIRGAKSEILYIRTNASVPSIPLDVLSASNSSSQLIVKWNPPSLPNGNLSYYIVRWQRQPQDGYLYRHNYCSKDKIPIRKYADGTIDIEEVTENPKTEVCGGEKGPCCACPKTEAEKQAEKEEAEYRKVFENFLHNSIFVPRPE
Sequence of Insulin-like growth factor 1 receptor (Homo sapiens) (P08069 741-1367 limits assumed): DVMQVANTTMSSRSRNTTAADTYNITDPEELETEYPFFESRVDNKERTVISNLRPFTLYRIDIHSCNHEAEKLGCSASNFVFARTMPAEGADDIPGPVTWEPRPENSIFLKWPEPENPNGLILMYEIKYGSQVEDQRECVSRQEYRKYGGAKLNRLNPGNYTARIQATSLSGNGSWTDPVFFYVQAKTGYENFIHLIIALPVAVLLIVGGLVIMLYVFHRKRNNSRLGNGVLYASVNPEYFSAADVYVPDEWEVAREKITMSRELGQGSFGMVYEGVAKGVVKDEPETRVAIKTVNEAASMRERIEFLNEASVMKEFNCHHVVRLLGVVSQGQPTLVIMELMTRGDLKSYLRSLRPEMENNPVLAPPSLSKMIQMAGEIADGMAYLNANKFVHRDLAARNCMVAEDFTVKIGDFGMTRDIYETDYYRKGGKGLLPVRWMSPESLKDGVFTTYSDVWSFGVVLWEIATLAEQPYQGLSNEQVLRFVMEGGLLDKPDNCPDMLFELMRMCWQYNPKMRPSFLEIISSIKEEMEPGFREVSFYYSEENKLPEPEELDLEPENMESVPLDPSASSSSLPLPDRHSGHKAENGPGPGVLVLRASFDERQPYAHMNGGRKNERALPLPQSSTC
For experiment [5] the target is unchanged. The conditions noted are these: at 10 µM.
For experiment [6], the target named is T3, Inhibitor of nuclear factor kappa-B kinase subunit alpha (Homo sapiens) (UniProt O15111).
T3 sequence (whole entry): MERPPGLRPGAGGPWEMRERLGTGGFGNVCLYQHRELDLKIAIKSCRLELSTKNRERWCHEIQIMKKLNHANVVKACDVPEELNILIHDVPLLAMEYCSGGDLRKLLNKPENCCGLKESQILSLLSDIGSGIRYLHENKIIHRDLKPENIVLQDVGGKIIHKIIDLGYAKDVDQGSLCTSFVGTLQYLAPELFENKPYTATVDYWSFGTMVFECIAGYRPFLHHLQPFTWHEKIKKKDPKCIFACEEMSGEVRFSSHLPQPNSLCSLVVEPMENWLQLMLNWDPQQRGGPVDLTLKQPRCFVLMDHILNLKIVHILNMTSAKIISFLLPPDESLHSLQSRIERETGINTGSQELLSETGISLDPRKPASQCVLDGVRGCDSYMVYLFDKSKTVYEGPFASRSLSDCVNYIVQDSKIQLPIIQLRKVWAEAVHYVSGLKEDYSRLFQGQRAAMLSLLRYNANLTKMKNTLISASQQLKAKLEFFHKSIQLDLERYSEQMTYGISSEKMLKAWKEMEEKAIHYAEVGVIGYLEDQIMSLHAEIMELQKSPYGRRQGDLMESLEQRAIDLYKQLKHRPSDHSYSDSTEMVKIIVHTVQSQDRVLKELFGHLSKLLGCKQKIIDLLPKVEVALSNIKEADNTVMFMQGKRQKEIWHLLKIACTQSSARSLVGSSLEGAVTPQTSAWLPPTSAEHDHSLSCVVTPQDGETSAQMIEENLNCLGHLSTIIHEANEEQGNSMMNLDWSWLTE
The conditions noted are these: at 1 µM.

Experiment [7] addresses T3, Inhibitor of nuclear factor kappa-B kinase subunit alpha (Homo sapiens). Particulars: at 10 µM.
For experiment [8], the target named is T4, Inhibitor of nuclear factor kappa-B kinase subunit beta (Homo sapiens) (UniProt O14920).
T4 sequence (whole entry): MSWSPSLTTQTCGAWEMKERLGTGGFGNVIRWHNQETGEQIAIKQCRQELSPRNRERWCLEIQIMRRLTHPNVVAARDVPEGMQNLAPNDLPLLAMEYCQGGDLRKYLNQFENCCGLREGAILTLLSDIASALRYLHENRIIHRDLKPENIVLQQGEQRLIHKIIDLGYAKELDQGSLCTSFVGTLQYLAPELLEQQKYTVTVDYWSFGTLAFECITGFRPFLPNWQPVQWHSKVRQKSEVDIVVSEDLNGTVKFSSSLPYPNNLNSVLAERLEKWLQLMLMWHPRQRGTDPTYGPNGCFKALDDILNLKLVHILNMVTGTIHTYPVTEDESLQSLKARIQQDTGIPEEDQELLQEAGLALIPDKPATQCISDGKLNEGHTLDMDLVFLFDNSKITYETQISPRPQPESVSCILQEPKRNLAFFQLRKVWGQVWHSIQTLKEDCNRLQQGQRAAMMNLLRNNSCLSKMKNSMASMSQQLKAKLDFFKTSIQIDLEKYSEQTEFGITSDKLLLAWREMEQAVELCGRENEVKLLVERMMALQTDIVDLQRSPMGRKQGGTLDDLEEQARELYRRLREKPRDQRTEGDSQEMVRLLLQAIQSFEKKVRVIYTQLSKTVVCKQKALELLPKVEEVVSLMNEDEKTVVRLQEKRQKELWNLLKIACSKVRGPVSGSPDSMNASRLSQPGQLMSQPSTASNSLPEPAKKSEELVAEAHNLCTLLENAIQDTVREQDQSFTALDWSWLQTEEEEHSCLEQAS
The conditions noted are these: at 1 µM.

Experiment [9] addresses T4, Inhibitor of nuclear factor kappa-B kinase subunit beta (Homo sapiens). Particulars: at 10 µM.
Experiment [10] has as its target Insulin receptor (Homo sapiens) (UniProt P06213). The conditions noted are these: at 1 µM.

Sequence of Insulin receptor (Homo sapiens) (P06213 28-758 limits assumed): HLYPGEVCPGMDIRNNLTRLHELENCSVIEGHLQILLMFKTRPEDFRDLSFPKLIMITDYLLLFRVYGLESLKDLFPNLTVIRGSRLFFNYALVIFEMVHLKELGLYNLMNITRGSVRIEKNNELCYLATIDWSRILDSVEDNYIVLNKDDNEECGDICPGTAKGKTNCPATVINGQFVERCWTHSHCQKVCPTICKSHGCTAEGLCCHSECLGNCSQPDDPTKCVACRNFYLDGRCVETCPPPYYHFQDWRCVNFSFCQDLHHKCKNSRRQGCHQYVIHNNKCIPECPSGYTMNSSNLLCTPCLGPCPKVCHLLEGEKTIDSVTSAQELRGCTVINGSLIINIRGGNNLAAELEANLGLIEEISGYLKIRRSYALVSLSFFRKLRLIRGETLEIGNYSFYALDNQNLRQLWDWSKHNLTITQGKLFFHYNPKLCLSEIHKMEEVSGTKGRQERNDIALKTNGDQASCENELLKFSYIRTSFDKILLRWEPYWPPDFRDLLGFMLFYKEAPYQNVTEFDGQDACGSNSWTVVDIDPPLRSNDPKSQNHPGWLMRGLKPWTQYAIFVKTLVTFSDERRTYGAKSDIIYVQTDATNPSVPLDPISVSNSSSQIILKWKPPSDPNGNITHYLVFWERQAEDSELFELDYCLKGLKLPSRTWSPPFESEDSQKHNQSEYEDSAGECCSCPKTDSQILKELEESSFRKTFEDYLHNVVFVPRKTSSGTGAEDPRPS
Sequence of Insulin receptor (Homo sapiens) (P06213 763-1382 limits assumed): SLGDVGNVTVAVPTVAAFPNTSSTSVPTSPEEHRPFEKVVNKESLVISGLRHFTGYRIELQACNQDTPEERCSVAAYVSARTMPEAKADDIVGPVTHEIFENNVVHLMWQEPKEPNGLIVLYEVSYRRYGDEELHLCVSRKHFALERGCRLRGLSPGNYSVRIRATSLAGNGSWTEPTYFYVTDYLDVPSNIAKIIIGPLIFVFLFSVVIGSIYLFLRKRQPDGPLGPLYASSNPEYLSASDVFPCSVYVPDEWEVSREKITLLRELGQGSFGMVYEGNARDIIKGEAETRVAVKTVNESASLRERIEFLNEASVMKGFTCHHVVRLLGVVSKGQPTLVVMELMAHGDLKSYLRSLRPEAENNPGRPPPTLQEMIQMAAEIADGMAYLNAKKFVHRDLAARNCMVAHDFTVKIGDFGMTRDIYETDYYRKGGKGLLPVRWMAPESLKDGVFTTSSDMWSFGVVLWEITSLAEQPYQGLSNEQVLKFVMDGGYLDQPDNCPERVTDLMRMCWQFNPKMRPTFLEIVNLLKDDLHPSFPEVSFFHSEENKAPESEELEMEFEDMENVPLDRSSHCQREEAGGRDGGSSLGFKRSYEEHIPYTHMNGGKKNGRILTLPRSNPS

Usually residual activity stands for the signal under treatment as a percentage of the control signal. As to `CC(=O)O/N=C1\C(=C2\C(=O)Nc3cc(Br)ccc32)Nc2ccccc21`, the residual activity in experiment [1] turned out to be 14%; in experiment [2] it was 91%; in experiment [3], 74%; in experiment [4], 102%; in experiment [5] it was 100%; in [6] it was 111%. The residual activity in [7] was determined as 108%; in experiment [8] it was 101%; in experiment [9], 93%; in [10] it was 118%.

For the molecule `COc1ccc(S(=O)(=O)N(CCO)c2ccccc2CN(C)C/C=C/c2ccc(Cl)cc2)cc1`, the residual activity was determined as 56% in experiment [1]; 97% in experiment [2]; 92% in [3]; 94% in [4]; 93% in experiment [5]; 117% in experiment [6]. Also, the residual activity in experiment [7] turned out to be 108%; in experiment [8], 115%; in [9], 110%; in experiment [10] it was 91%.

For `Nc1nc(Nc2ccc(S(N)(=O)=O)cc2)nn1C(=S)Nc1c(F)cccc1F`, the residual activity in [1] was -2%; in experiment [2] it was 13%; in experiment [3] it was 2%; in [4], 74%; in experiment [5], 83%; in experiment [6], 10%. The residual activity was 1% in experiment [7], 33% in experiment [8] and 6% in experiment [9].

`Oc1ccc(-c2nc(-c3ccc(F)cc3)c(-c3ccncc3)[nH]2)cc1`: the residual activity in experiment [1] was determined as 85%; in experiment [2], 100%; in experiment [3], 40%; in experiment [4], 122%; in [5], 123%; in experiment [6], 90%. The residual activity in experiment [7] is 59%; in [8] it was 120%; in [9] it was 91%; in experiment [10] it was 136%.

Consider `C[C@@H](N)[C@H]1CC[C@H](C(=O)Nc2ccncc2)CC1`, for which the residual activity was 99% in [1]; 113% in experiment [2]; 105% in experiment [3]; 115% in [4]; 105% in [5]; 136% in experiment [6]. In addition, the residual activity in experiment [7] is 64%; in experiment [8], 87%; in [9] it was 77%; in experiment [10], 100%.

Regarding `N#C/C(=C(\N)Sc1ccc(N)cc1)c1ccccc1C(F)(F)F`, the residual activity was 16% in experiment [1]; 101% in experiment [2]; 95% in [3]; 103% in [4]; 102% in experiment [5]; 101% in [6]. The residual activity in experiment [7] came out at 121%; in experiment [8], 106%; in experiment [9] it was 109%; in [10], 113%.

Turning to `O=C(Nc1cccc(Nc2cc(Nc3cccc(C(F)(F)F)c3)ncn2)c1)C1CC1`, the residual activity turned out to be 61% in experiment [1]; 89% in experiment [2]; 77% in [3]; 98% in experiment [4]; 89% in experiment [5]; 108% in experiment [6]. Also, the residual activity amounted to 125% in experiment [7], 99% in experiment [8], 96% in [9] and 105% in experiment [10].

As to `O=C1Nc2ccc(Br)cc2/C1=C\c1cc2c([nH]1)CCCC2`, the figures for the residual activity in [1], in [6] and in [7] were 65%, 102% and 115%, respectively.

For `N#Cc1cnc2cnc(NCc3cccnc3)cc2c1Nc1ccc(F)c(Cl)c1`, the residual activity is 2% in experiment [1]; 126% in [2]; 123% in experiment [3]; 74% in experiment [6]; 58% in [7]; 84% in [8]. For the same molecule, the residual activity in [9] was 74%; in experiment [10] it was 136%.
